Assay results reported in PubChem BioAssay AID686979 (National Center for Advancing Translational Sciences (NCATS), 2013).
Where “and” joins values, the source holds several entries; their conditions need not be identical. Identical values can stand only once. About 50,000 (12%) of roughly 420,000 compounds were called active. Roughly 26% stayed inconclusive and do not appear here. Calls follow the shape of the dose curve; as a rule, active = well fitted inhibition curve with a large enough effect; inconclusive = small, poorly fitted or top-dose-only effect; inactive = flat fitted curve, though single readings scatter. For the sample, actives were picked, then their nearest neighbours and some compounds at random.

Test: qHTS for Inhibitors of human tyrosyl-DNA phosphodiesterase 1 (TDP1): qHTS in cells in presence of CPT; also: nearly all actives have a fitted effect of over 55% in size
Conditions: chicken DT40 Tdp1-/-;hTDP1 cells + 20 nM CPT, ATP luminescence, 48 h; series mostly up to 46.2 µM; activity change, negative = growth inhibition: at the top concentration
Summary of the method: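 Chicken DT40 Tdp1-/- cells complemented with human TDP1, 400 cells/well, exposed to compounds plus 20 nM camptothecin for at least 48 h at 37 C; viability read as ATP content by CellTiter-Glo luminescence.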
% is scaled to controls: 0 for no effect and ±100 for the full control effect; potency is read from the fitted curve at half-maximal effect.

Structure (SMILES) | activity change, negative = growth inhibition | Potency
COc1ccccc1Cn1c(CO)nc2ccccc21 | -7.97% (inactive) | 
Cc1ccccc1S(=O)(=O)N1[C@@H](c2cccc(Cl)c2)C(C(=O)OC(C)(C)C)=CC[C@H]1c1ccc(Cl)cc1 |  | 20.6 µM (active)
CCc1ccccc1NC(=O)CN(C)C(=O)c1cc(C2CC2)nn1-c1ccccc1 | -25.9% (inactive) | 
Cc1ccc(C)c(NC2=NCC(=O)N2c2ccc3c(c2)OCCO3)c1 | -1.47% (inactive) | 
CN(C(=O)CN1C(=O)/C(=C/c2ccc(Cl)cc2)SC1=S)C1CCS(=O)(=O)C1 (centres undefined) |  | 18.4 µM (active)
COc1ccc(NC(=O)C(CC(C)C)NS(=O)(=O)c2ccc3c(c2)CCN3C(C)=O)cc1OC (centres undefined) | -13.4% (inactive) | 
Cc1c(NC(=S)NC(=O)CCc2ccccc2)c(=O)n(-c2ccccc2)n1C | 6.66% (inactive) | 
COc1ccc(-c2c3c(=O)n(C)c(=O)n(C)c3cn2NC(C)=O)cc1 | -0.679% (inactive) | 
Cc1ccc(C(=O)N2CCC(n3nccc3NC(=O)Nc3cccc(F)c3)CC2)cn1 | 1.87% (inactive) | 
Cc1ccc(NC(=O)CSc2nc(=O)n(CCN(C)C)c3c2CCCC3)c(C)c1 | 3.71% (inactive) | 
CCCNC(=O)c1ccc(Cn2c(SCC(N)=O)nc3ccccc3c2=O)cc1 | -1.4% (inactive) | 
CC(=O)c1ccc(S(=O)(=O)Nc2ccc(-c3ccc4nncn4n3)cc2)cc1 | 26% (inactive) | 
CCOC(=O)C1(C)NC(c2ccco2)C2C(=O)N(c3ccccc3)C(=O)C21 (centres undefined) | 2.33% (inactive) | 
CCOc1ccccc1CNS(=O)(=O)c1cc(-c2cc(C)no2)ccc1C |  | inactive
CCc1c(C)sc(NC(=O)C2c3ccccc3Oc3ccccc32)c1C(=O)OC(C)C | -13.5% (inactive) | 
O=C(CN1CCN(c2ccccc2O)CC1)NC(=O)NCc1ccccc1 | -16.9% (inactive) | 
Cc1cc(F)ccc1S(=O)(=O)Nc1ncnc2scc(-c3ccc(F)cc3)c12 | 19.5% (inactive) | 
CCC/C(C)=N\Nc1nc2c(c(=O)n(C)c(=O)n2C)n1C |  | 18.4 µM (active)
CN(C)CCCn1c(SCc2ccc(Cl)cc2)nnc1-c1ccncc1 | -9.91% (inactive) | 
CC(C)(C)c1ccc(C(=O)NCC(c2ccc(Cl)cc2)N2CCOCC2)cc1 (centres undefined) |  | 23.1 µM (active)
O=S(=O)(Cc1nnnn1-c1ccccc1)c1ccccc1 | 1.76% (inactive) | 
CC(=O)N1CCN(C(=O)c2cc(-c3ccc(Cl)s3)nc3ccccc23)CC1 | -7.3% (inactive) | 
COc1ccc(NC(=O)Nc2cccc(-c3noc(C)n3)c2)cc1 | -3.37% (inactive) | 
COc1ccc2nc(N3CCN(C(=O)c4ccc([N+](=O)[O-])o4)CC3)sc2c1 |  | 14.6 µM (active)
CCOC(=O)C1CCN(Cc2ccc(-c3ccccc3)cc2)CC1 | 6.78% (inactive) | 
O=C(CN1CCN(C2CCCCC2)CC1)Nc1ccccc1N1CCCCC1 |  | 29.1 µM (active)

Structure (SMILES) | activity change, negative = growth inhibition | Potency
C=C1C(=O)[C@]23C[C@H]1CCC2[C@@]1(C)C(C[C@@H]3O)[C@](C)(C(=O)O)CC[C@@H]1O (some centres undefined) |  | 1.84 µM (active)
COc1ccc(C(=O)N2CCN(c3ccc(C(C)=O)cc3F)CC2)cc1S(=O)(=O)NC1CC1 | -15.7% (inactive) | 
CCN(CC)CCN1C(=O)C2C(C(=O)Nc3ccc(Br)cc3)C3C=CC2(O3)C1C(=O)NC1CCCCC1 (centres undefined) | 3.58% (inactive) | 
CC(C)N1C[C@@H](NCc2ccccc2O)C[C@H]1C(=O)N1CCN(c2cccc(C(F)(F)F)c2)CC1 | -8.03% [at 9.04 µM] (inactive) | 
O=C(NCc1ccccc1Cl)C(=O)NCC1CCCN1S(=O)(=O)c1cccs1 (centres undefined) | -14.6% (inactive) | 
O=C1c2ccccc2C(=O)C1c1ccccc1F | 19% (inactive) | 
CCOC(=O)[C@H](CCc1ccccc1)N[C@@H](C)C(=O)N1CC2(C[C@H]1C(=O)O)SCCS2 | -0.389% (inactive) | 
CCCc1cc(C(=O)Nc2ccc(C(=O)OC)cc2)cs1 | -16.7% (inactive) | 
O=C(NCCc1c[nH]c2ccc(Cl)cc12)c1ccc([N+](=O)[O-])cc1 | -0.327% (inactive) | 
OCCN1CCN(CCO)C1=S | 5.79% (inactive) | 
O=C(CN1CCN(S(=O)(=O)c2ccc3ccccc3c2)CC1)NC(=O)NC1CCCCC1 | -16.3% (inactive) | 
CCN(CC)Cc1nc2sc(C)c(C)c2c(=O)[nH]1 | -3.36% (inactive) | 
O=c1c2ccccc2ncn1CCCCOc1ccccc1F | -27.2% (inactive) | 
CCOC(=O)c1sc(=S)n(-c2cccc(OC)c2)c1N |  | 35.5 µM (active)
COc1ccc2ccn(C)c2c1 | 2.6% (inactive) | 
O=C(NCc1csc(-c2cccs2)n1)C1CC1 | 5.77% (inactive) | 
CN1CCN2c3ccccc3Cc3ccccc3[C@@H]2C1 |  | 13.3 µM (active)
Cc1nnc(SCC(=O)Nc2ncc3c(n2)CC(C)(C)CC3=O)s1 | -8.13% (inactive) | 
COC(=O)Cn1cc(C(=O)c2cccs2)c2ccccc21 | -6.42% (inactive) | 
O=C(c1ccccc1F)N(Cc1ccccc1)Cc1ccccc1 |  | 8.2 µM (active)
CCOc1ccccc1NC(=O)Cn1nnc(C(=O)NCc2cccs2)c1N |  | 5.2 nM (active) and 130 nM (active)
O=C(NC(=S)N1CCCCC1c1cccnc1)c1ccccc1 (centres undefined) | -6.28% (inactive) | 
O=C(OCC(=O)N1CCN(C(=O)c2ccco2)CC1)c1cccc(O)c1 | 10.2% (inactive) | 
O=C(Cc1ccccc1)Nc1cccc(NC(=O)c2ccccc2)c1 | -4.48% (inactive) | 
CC(C)(C)C(=O)Nc1ccc(C(=O)N/N=C/c2ccccc2OC(=O)c2ccc(Cl)cc2Cl)cc1 |  | 14.6 µM (active)
CCc1ccc(C(=O)C(C)OC(=O)CN2C(=O)NC3(CCCC3)C2=O)cc1 (centres undefined) | -24.3% (inactive) | 

Structure (SMILES) | activity change, negative = growth inhibition | Potency
COc1cccc(NC(=O)N2CCN(C(=O)c3nsc4ccccc34)CC2)c1 | 5.7% (inactive) | 
N#CC1=C(N)Oc2cc(N)ccc2C1c1ccccc1 (centres undefined) |  | 23.1 µM (active)
CCOC(=O)c1cnc2[nH]c3ccccc3n2c1=O | 5.8% (inactive) | 
Cc1noc2ncnc(NCc3ccccc3Cl)c12 |  | 18.4 µM (active)
CCn1c(CSc2nc(C)cc(C)n2)nnc1SCC(N)=O | 16% (inactive) | 
CO[C@@H]1CN(C)C(=O)c2cc(NC(=O)C3CC3)ccc2OC[C@H](C)N(C(=O)CN2CCOCC2)C[C@@H]1C | 11.5% (inactive) | 
CCOc1ccccc1N1CN(Cc2ccccc2)CNC1=S | -17.4% (inactive) | 
O=C(CC1SC(N2CCCC2)=NC1=O)Nc1ccc(C(=O)NCCc2ccc(F)cc2)cc1 (centres undefined) | -11.2% (inactive) | 
CC(C)CCNC(=O)C(C)N(C(=O)Cn1nnc(-c2ccc(F)cc2)n1)C1CCCC1 (centres undefined) | -27.3% (inactive) | 
Cc1ccn2c(Nc3ccc4c(c3)OCCO4)c(-c3ccc(C)s3)nc2c1 | -13.7% (inactive) | 
Cc1nc2c(c(C)nn2-c2ccccc2)c(C)c1C | 0.197% (inactive) | 
CC(=O)Nc1ccc(NC(=O)CN2CCCC(C)C2)c(Cl)c1 (centres undefined) | -20.9% (inactive) | 
CC(Oc1ccc(Br)cc1)C(=O)NC1CCCCCC1 (centres undefined) | -21.9% (inactive) | 
CCOc1ccc(NC(=O)c2c(NC(=O)Cc3ccccc3)sc3c2CCCCC3)cc1 |  | 18.4 µM (active)
CC(=O)NCCc1ccc(S(=O)(=O)Nc2ccc(C)c(S(=O)(=O)N3CCOCC3)c2)cc1 | -15.7% (inactive) | 
COc1ccccc1CCNC(=O)C1CCN(C(=O)/C=C/c2ccccc2)CC1 | 5.89% (inactive) | 
COc1ccc(CCNC(=O)C(=O)NCC2OCCN2S(=O)(=O)c2ccc(F)cc2)cc1OC (centres undefined) | -25% (inactive) | 
CCCCNC(=O)c1ccc(-n2c(=S)[nH]c3ccccc3c2=O)cc1 | -3.14% (inactive) | 
CC(=O)N(CN1C(=O)C2C3C=CC(C3)C2C1=O)c1cccc(Cl)c1 (centres undefined) | -1.76% (inactive) | 
OC[C@@H]1CN(Cc2ccc(-c3ccccc3)cc2)C[C@H](n2cnc3c(NC4CCCC4)ncnc32)O1 |  | 1.03 µM (active)
Nc1cccc(S(=O)(=O)Nc2ccc(SC(F)F)cc2)c1 | -8.22% (inactive) | 
O=C(NCc1ccco1)/C(=C/c1cccc([N+](=O)[O-])c1)NC(=O)c1ccco1 | 12.8% (inactive) | 
Clc1cccc(Cl)c1Cn1nnc(-c2cccs2)n1 | -6.63% (inactive) | 
Cc1ccc(CN2CCN(Cc3ccc4ncccc4c3)CC2CCO)cc1 (centres undefined) | -7.54% (inactive) | 
COc1ccc(CCNC(=O)c2ccc3c(c2)nc(C)n3-c2ccc(Br)cc2)cc1OC |  | 20.6 µM (active)
CCOC(=O)C1=C(c2ccccc2)NC(=S)NC1c1ccc(Cl)cc1 (centres undefined) | -21.5% (inactive) | 

Structure (SMILES) | activity change, negative = growth inhibition | Potency
O=C(NCc1ccc(Cl)cc1)C1CCN(S(=O)(=O)c2cccs2)CC1 |  | 11.6 µM (active)
Cc1cccc(C(=O)Nc2ccc(Oc3cnccn3)cc2)c1 | -11.8% (inactive) | 
CC(=O)c1ccc(NC(=O)c2cc(-c3cccs3)on2)cc1 | 4.84% (inactive) | 
C[C@@H]1CN(Cc2ccc3c(c2)CN(Cc2ccc(Oc4ncccn4)cc2)CCO3)C[C@H](C)O1 | -11.8% [at 9.04 µM] (inactive) | 
CCc1ccc(OCC(O)CN2CCN(CCO)CC2)cc1 (centres undefined) | 4.93% (inactive) | 
COc1ccc(CNC(=O)C2CCCC2)cc1 | -6.86% (inactive) | 
CCCc1cc(=O)n2[nH]c(C)c(-c3ccc(Cl)cc3)c2n1 |  | 20.6 µM (active)
COc1cccc(NC(=O)c2csnn2)c1 | 2.54% (inactive) | 
CC(=O)Nc1ccc(NC(=O)C(C)OC(=O)C2CC(=O)N(CCc3ccccc3)C2)cc1 (centres undefined) | 2.76% (inactive) | 
O=C(NCCN1CCCC(O)C1)c1cc(COc2c(F)cccc2F)on1 (centres undefined) | -2.59% (inactive) | 
CCOC(=O)c1cnc2c(c(C)nn2CC)c1Cl | 5.09% (inactive) | 
CCCSc1nsc(N)n1 | -14.7% (inactive) | 
CCN(CC)CCCNC(=O)COc1ccc2oc3c(c2c1)CCCC3 | -13.5% (inactive) | 
CCC1CCCCN1C(=S)NC(=O)c1ccco1 (centres undefined) | 0.583% (inactive) | 
Cc1ccc(F)c(NC(=O)CCOc2ccccc2C)c1 | -23.1% (inactive) | 
COc1ccccc1N(CC(=O)Nc1ccc(C(F)(F)F)cc1)S(C)(=O)=O | 11.3% (inactive) | 
Cc1cc(C(=O)NNC(=O)CCC2CCCCC2)c(C)o1 | 1.89% (inactive) | 
Cc1c(NS(=O)(=O)c2ccc(Cl)cc2)c(=O)n(-c2ccccc2)n1C |  | inactive
Cc1ccc(Cc2c(-c3ccccc3)nc3ccc(Cl)cn23)cc1 | -24.5% (inactive) | 
Cc1nn2cc(-c3ccc(Cl)cc3)cnc2c1Br | 18.4% (inactive) | 
C[C@H]1CN([C@@H](C)CO)C(=O)CCCn2cc(nn2)CO[C@@H]1CN(C)C(=O)Nc1ccccc1 | 8.28% (inactive) | 
Cc1ccc(-n2ncc3c2CCCC3NC(=O)c2cnccn2)cc1C (centres undefined) |  | 20.6 µM (active)
CCc1noc(C)c1C(=O)OCC(=O)c1ccc(NC(=O)CC(C)C)cc1 |  | 20.6 µM (active)
Cc1ccc(CNC(=O)CSc2c(C)cnc3c2c(=O)n(C)c(=O)n3C)cc1 | 2.07% (inactive) | 
C=C1C([C@@]2(C)C(OC(C)=O)CC(=O)O[C@@](C)(COC(C)=O)C2CC(=O)OC)C(OC=O)C(OC(=O)C(O)C(C)CC)[C@]2(C)C(c3ccoc3)CC(=O)C12O (some centres undefined) |  | 2.59 µM (active)
COc1ccc(NC(=O)/C(C#N)=C\c2cc(OC)c(OCc3ccc(C(=O)O)cc3)cc2Br)cc1 | 0.494% (inactive) | 
